# Results reported in PubChem BioAssay (NCATS).
# Values joined by “and” are separate entries in the source; they are usually repeats but may differ in a detail not shown here. Equal entries are not always repeated. Inconclusive results are not listed. Active and inactive are the calls of the source. Calls follow the shape of the dose curve; as a rule, active = well fitted cell-killing curve with a large enough effect; inconclusive = small, poorly fitted or top-dose-only effect; inactive = no such curve, though single readings can be large or run the other way. Non-standard residues stand in square brackets, D forms with d. Residues, ends and D or L forms follow the SMILES beside them. *: point of attachment. Sta = CC(C)C[C@H](N)[C@@H](O)CC(=O)O; Isovaleryl = CC(C)CC(=O)*
# Experiment: qHTS of pediatric cancer cell lines to identify multiple opportunities for drug repurposing: Confirmatory screen for SK-N-MC cells (AID 1347111);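 also: cells exposed to compound for 48 h before the readout; nearly all actives have a fitted effect of over 70% in size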
# Settings: SK-N-MC cell viability; series mostly up to 45.9 µM
# Text: Drug repurposing or repositioning has been offered as a strategy for drug development in oncology programs. This approach has special potential for childhood cancers and other rare or orphan diseases, where the expected return on new drug development has been a disincentive to pharmaceuticals.
# In this project we exploit the poly-pharmacology of drugs to discover new indications via phenotypic screening of a panel of 19 well-characterized cell lines derived from solid tumors seen in children and adolescents. The goal is to identify approved drugs with previously unrecognized anticancer properties that has the potential to reveal new mechanisms and biological processes involved in carcinogenesis or drug resistance. We employed a titration-based paradigm (quantitative high-throughput screening or qHTS), where all compounds were tested at multiple concentrations for their effect on cell viability. Concentration-response curves (CRCs) were derived directly from the primary screen, and both potency and efficacy values were used to identify compounds with robust bioactivity profiles. We screened the NIH Chemical Genomics Center (NCGC) Pharmaceutical Collection (NPC) and Mechanism Interrogation Plate (MIPE) small molecule collections of approved and investigational compounds against these cell lines; and measured metabolically active cells after 48 hours of compound treatment as a proxy for cell viability.
# Assay Submitter: Nathalia J. Martinez, National Center for Advancing Translational Sciences, National Institutes of Health, Rockville, MD, USA; email: natalia.martinez@nih.gov
# [1] Shen, M et al. Quantitative high-throughput phenotypic screening of pediatric cancer cell lines identifies multiple opportunities for drug repurposing. Oncotarget 2017 Dec 19;9(4):4758-4772. PMID 29435139.
# The cells were obtained from University of North Carolina (UNC), Pediatric Preclinical Testing Program (PPT), and Coriell Institute (CI).
# qHTS cell viability assay:
# Cells were assayed in growth media at a density of 500-1,000 cells/well. Five microliters of cells were dispensed into 1,536-well, white, solid-bottom, TC-treated plates (Greiner Bio One) using a multidrop dispenser and incubated at 37 degrees C, 5% CO2, under a humidified atmosphere for 5 hours. Twenty-three nanoliters of compounds and controls (neutral control DMSO or positive control bortezomib at final concentration of 2.3 µM) were subsequently transferred by Kalypsys pintool. For primary screens, the MIPE collection was tested at 11-point dilutions (final concentrations range from 0.78 nM to 46 µM) and the NPC collection at 8-point dilutions (final concentrations range from 0.59nM to 46 µM). Compounds tested in follow-up screens were assayed at 11-point dilutions. Cells were incubated for 48 hours, followed by addition of 3 uL of CellTiter-Glo (Promega). After a 15 min incubation at room temperature, samples were analyzed for luminescence intensity using a ViewLux High-throughput CCD imager equipped with clear filters.
# Potency is read from the fitted curve at half-maximal effect.
row,SMILES,Potency
1,CC1(C)C(=O)N(CCN2CCC(C(=O)c3ccc(F)cc3)CC2)c2ccccc21,3.29 µM (active)
2,O=C1c2c(O)cc(O)cc2OC(c2ccc(O)c(O)c2)C1O (stereo not drawn),inactive
3,CCN(CCO)CCCC(C)Nc1ccnc2cc(Cl)ccc12 (stereo not drawn),inactive
4,CCN(CC)CCOc1ccc(Nc2ncc3cc(-c4c(Cl)cccc4Cl)c(=O)n(C)c3n2)cc1,0.293 µM (active)
5,Clc1ccc(C(Cn2ccnc2)OCc2ccc(Sc3ccccc3)cc2)c(Cl)c1 (stereo not drawn),18.5 µM (active)
6,O=C(CCc1ccc(O)cc1)c1c(O)cc(O)cc1O,inactive
7,c1cnc2cc3c(cc2n1)C1CNCC3C1,inactive
8,Cc1cc(C2CCCCC2)n(O)c(=O)c1,5.22 µM (active)
9,Nc1nc(OCc2ccccc2)c2[nH]cnc2n1,inactive
10,CN(C)c1ccc2nc3ccc(=[N+](C)C)cc-3sc2c1,1.17 µM (active)
11,Cc1ccc(Nc2nccc(N(C)c3ccc4c(C)n(C)nc4c3)n2)cc1S(N)(=O)=O,18.5 µM (active)
12,CC(C)C[C@H](NC(=O)[C@H](Cc1ccccc1)NC(=O)c1cnccn1)B(O)O,0.0131 µM (active)
13,O=C(NCC1CCCCN1)c1cc(OCC(F)(F)F)ccc1OCC(F)(F)F (stereo not drawn),7.37 µM (active)
14,Oc1ccc(-c2nc(-c3ccc(F)cc3)c(-c3ccncc3)[nH]2)cc1,1.17 µM (active)
15,Nc1nc(Cl)nc2c1ncn2[C@H]1C[C@H](O)[C@@H](CO)O1,6.57 µM (active)
16,CCCOc1ccc2nc(NC(=O)OC)[nH]c2c1,1.31 µM (active)
17,CCc1nc(N)nc(N)c1-c1ccc(Cl)cc1,1.31 µM (active)
18,CC(=O)O[C@H]1C(=O)[C@@]2(C)C([C@H](OC(=O)c3ccccc3)[C@]3(O)C[C@H](OC(=O)[C@H](O)[C@@H](NC(=O)c4ccccc4)c4ccccc4)C(C)=C1C3(C)C)[C@]1(OC(C)=O)CO[C@@H]1C[C@@H]2O (stereo partly drawn),0.0117 µM (active)
19,CC(C)CC(=O)N[C@H](C(=O)N[C@H](C(=O)N[C@@H](CC(C)C)[C@@H](O)CC(=O)N[C@@H](C)C(=O)N[C@@H](CC(C)C)[C@@H](O)CC(=O)O)C(C)C)C(C)C (Isovaleryl-VV[Sta]A[Sta]-OH),5.22 µM (active)
20,Clc1ccc(C(Cn2ccnc2)OCc2ccsc2Cl)c(Cl)c1 (stereo not drawn),11.7 µM (active)
21,CC[C@]1(O)C[C@H]2CN(CCc3c([nH]c4ccccc34)[C@@](C(=O)OC)(c3cc4c(cc3OC)N(C=O)[C@H]3[C@@](O)(C(=O)OC)[C@H](OC(C)=O)[C@]5(CC)C=CCN6CC[C@]43[C@@H]65)C2)C1,23.3 nM (active) and 104 nM (active)
22,CCCCc1ccc2nc(NC(=O)OC)[nH]c2c1,0.329 µM (active)
23,Cc1c(C(=O)NN2CCCCC2)nn(-c2ccc(Cl)cc2Cl)c1-c1ccc(Cl)cc1,7.37 µM (active)
